HCMV inh – blocks human cytomegalovirus replication. HFF cells, HCMV-luciferase reporter, 72 h; hits give low values. activity change, negative = inhibition, % at 57.5 µM. 410,000 tested, 4.5% active. AID 1259415; in the data active = activity change below about -60%; inconclusive = no clear call, values can overlap the other calls; inactive = above about -39%
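Two compound doses tested in HFFs infected with HCMV-luciferase, MOI 1 PFU/cell, 72 h at 37C. Lysate luminescence read with OneGlo; data normalized against buffer-only and 10uM Salinomycin inhibitor controls.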
FBPA Giardia inh – blocks Giardia fructose-bisphosphate aldolase activity | A8B2U2 | purified Giardia FBPA | Potency, µM (highest dose often 59.6 µM), hits mostly inhibitors | 290,000 tested, 0.71% active | AID 2451; also: nearly all actives have a fitted effect of over 55% in size
Target sequence (A8B2U2 whole entry, looked up): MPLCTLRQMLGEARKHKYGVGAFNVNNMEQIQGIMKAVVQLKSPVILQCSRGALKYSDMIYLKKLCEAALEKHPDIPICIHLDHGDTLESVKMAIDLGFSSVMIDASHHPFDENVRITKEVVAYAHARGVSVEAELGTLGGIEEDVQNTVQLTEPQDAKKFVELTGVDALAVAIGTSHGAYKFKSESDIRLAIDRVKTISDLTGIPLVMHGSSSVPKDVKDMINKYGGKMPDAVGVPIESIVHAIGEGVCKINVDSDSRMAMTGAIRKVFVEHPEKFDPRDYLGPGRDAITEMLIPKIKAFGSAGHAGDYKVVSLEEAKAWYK
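40 nM FBPA preincubated 10 min at RT with compound (up to 57.5 uM final), then substrate plus GAPDH/TPI/NAD/arsenate coupling and diaphorase/resazurin added. Fluorescence read after 20 min at RT, 525/598 nm.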
Marburg entry inh – Marburg virus entry inhibition | Marburg virus pseudotyped entry inhibition, cell reporter | Potency, µM (top dose mostly 37.8 µM), most hits filed as inhibitors | 300,000 tested, 1.8% active; calls by dose curve; tested in HEK293 cells
HCV inhibitor – HCV inhibition; Huh7.5.1 HCVcc-Cre infection, luciferase reporter, 44 h; Potency, µM (highest dose often 41.8 µM), usual class: inhibitors; 340,000 tested, 3.4% active
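Reporter virus HCVcc-Cre (~0.5 moi) infects cells exposed to compound; seeding density 1,000 cells/well with 4 h settling beforehand. Luminescence, 15 sec read, taken 44 h post-infection following a 15 min RT substrate incubation.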
FMDV antiviral – foot and mouth disease virus antiviral activity; Potency, µM (doses to about 57.9 µM), actives largely listed as inhibitors; FMDV antiviral cell-based qHTS; AID 1159524; 410,000 tested, 1.2% active; calls by dose curve; tested in HEK293T cells; also: read-out not given here; nearly all actives have a fitted effect of over 45% in size
Lassa entry inh – Lassa virus entry inhibition | Potency, µM (series often up to 37.9 µM), hits mostly inhibitors | Lassa virus pseudotype entry inhibition, cell reporter | 300,000 tested, 1.2% active; calls by dose curve; tested in HEK293 cells; also: nearly all actives have a fitted effect of over 50% in size
Numbers stand for hits; 0 = inactive; ? = inconclusive; - = no result shown; [ ] = dose if it differs, or a comment. A selection: hits, their analogues and other compounds. The true share with any hit is near 8.3%. Unless noted, calls follow the shape of the dose curve; as a rule, active = well fitted curve in the direction sought with a large enough effect; inconclusive = small, poorly fitted or top-dose-only effect, or another doubt; inactive = no such curve, though single readings can be large; an effect the other way counts as inactive or inconclusive.

SMILES | HCMV inh | FBPA Giardia inh | Marburg entry inh | HCV inhibitor | FMDV antiviral | Lassa entry inh
Cc1ccc(OCCCCn2cnc3ccccc32)cc1 | 0 | 0 | 0 | ? | 0 | 0
O=C(NCCc1ccccc1)C1CCN(S(=O)(=O)c2ccccc2)CC1 | -104.0 | 0 | ? | 0 | 0 | 0
O=S1(=O)N[C@@H](Cc2ccccc2)COc2cccc(NCCO)c21 | 0 | - | - | - | - | -
CCN1CC(CNCc2cn(-c3ccc(OC)cc3)nc2-c2ccccc2Cl)CC1=O (centres undefined) | 0 | 0 | ? | 0 | 0 | 0
CCOc1ccc(NC(=S)NCc2ccc3[nH]c(C)cc3c2)cc1 | 0 | 0 | 0 | 11.2µM | 0 | 2.91µM
O=C(CCCc1ccccc1)c1ccc2c(c1)OCCO2 | -91 | 0 | 0.46µM | 0 | 7.9µM | ?
COc1ccccc1N1CCN(S(=O)(=O)c2ccccc2)CC1 | 0 | 0 | 0 | 0 | 0 | 0
COc1ccc(C(=O)/C=C2/C(=O)Nc3ccccc32)cc1OC | 0 | 0 | - | ? | 32µM | -
Cn1c(-c2ccccc2)c(C(=O)CC#N)c2ccccc21 | 0 | 0 | 0 | ? | ? | 0
Cc1ccc(NS(=O)(=O)c2c(C)nc3sc(C)c(C)n3c2=O)cc1F | 0 | - | - | - | 0 | ?
NC(=O)C1CCN(c2ccc(S(=O)(=O)N3CCC(Cc4ccccc4)CC3)cn2)CC1 | -67.3 | 0 | ? | ? | ? | ?
COC(=O)C1=C(c2ccc(-c3ccccc3)c(F)c2)C[C@@H]2CC[C@H]1N2C(=O)NC1CC1 | 0 | - | - | 10µM | 0 | -
S=C(Nc1ccc(Nc2ccccc2)cc1)NC1CCCCCC1 | -86.9 | 0 | ? | ? | 28.2µM | ?
CC(=O)c1ccc(NC(=O)CN2C(=O)CCc3ccccc32)cc1 | 0 | - | - | - | 0 | ?
COc1cc2c(cc1NC(=O)c1ccc(C(C)(C)C)cc1)CCCC2 | -90.3 | 0[12.9 µM] | 4.47µM | ? | 0 | 1.41µM
Cc1nc2c(O)cccc2cc1CO | 0 | 20µM | - | 0 | 0 | -
Cc1cn2cc(CNC(=O)CN3Cc4ccccc4OC(c4ccccc4F)C3)nc2s1 (centres undefined) | - | - | - | - | 0 | -
COc1ccccc1NS(=O)(=O)c1cc(NC(=O)c2cccs2)ccc1N1CCCCC1 | 0 | 0 | 5.8µM | 0 | 0 | ?
COc1ccc(NC(=O)COc2cccc3c2OC(C)(C)C3)c(OC)c1 | 0 | - | ? | ? | 0 | ?
CCOC(=O)C1CCN(C(=O)c2nn(-c3ccc(OC)c(Cl)c3)c(=O)c3c2c2ccccc2n3C)CC1 | 0 | - | 0 | - | 0 | ?
Cc1ccc(NC(=S)N2CCCC(c3nc4ccccc4[nH]3)C2)cc1 (centres undefined) | 0 | 0 | 0 | 2.5µM | 0 | 0
CCOC(=O)C1=CCN(S(=O)(=O)c2ccccc2Br)C1c1ccc(Cl)cc1 (centres undefined) | 0 | - | - | - | - | -
Cc1nnc(CN(C)C(=O)c2cc(COc3ccc(F)cc3Cl)on2)o1 | - | - | ? | 0 | 0 | 0
O=C1Nc2ccccc2/C1=C/c1nc2ccccc2c(=O)n1-c1ccc(O)cc1 | ? | 0 | ? | ? | 0 | ?
COc1ccc(-n2c(=O)c(C)nc3cnc(Oc4cccc(Cl)c4)nc32)cc1 | - | 0 | - | - | 0 | -
SMILES | HCMV inh | FBPA Giardia inh | Marburg entry inh | HCV inhibitor | FMDV antiviral | Lassa entry inh
CC(=O)/C(=N\Nc1ccccc1)Sc1nnc(-c2ccccc2)n1-c1ccccc1 | 0 | ? | ? | 0 | 0 | 0
N#CC1=C(Nc2ccccc2Cl)SC(c2ccccc2O)NC1=O (centres undefined) | ? | ? | - | 0 | 0 | -
O=C(Cn1c(=O)nc(-c2ccccc2)c2cc(Cl)ccc21)NCCc1ccccc1 | 0 | - | - | - | 0 | ?
COc1ccc(C2(Nc3cccc(C(=O)O)c3C)C(=O)c3ccccc3C2=O)cc1 | 0 | - | - | - | 0 | ?
CCOc1ccccc1NC(=O)C1CCN(S(=O)(=O)c2cc(Br)cc3c2N(C(C)=O)CC3)CC1 | 0 | - | 0 | - | ? | 0
CCC(=O)c1ccc(OCC(=O)N2CCN(CC(=O)Nc3ccccc3C(F)(F)F)CC2)cc1 | ? | - | ? | 13µM | 0 | 0
Cc1ccccc1OCCn1c(C)nc2ccccc21 | 0 | 0 | ? | 5.6µM | 0 | 0
COc1cc(OC)c2cc(C(=O)N/N=C/c3cccc(OC)c3O)[nH]c2c1 | -104 | 0 | 4.5µM | 8.9µM | 0 | ?
CCCCn1c(NC(=O)CC)c(C#N)c2nc3ccccc3nc21 | 0 | 0 | 0 | 0 | 0 | 0
CCC1CCCCN1S(=O)(=O)c1ccc(NC(=O)c2cc(=O)c3c(C)cc(C)cc3o2)cc1 (centres undefined) | 0 | - | 0 | - | 0 | 0
COc1ccc(-c2nnc(SCC(=O)N(Cc3ccccc3)C(C)(C)C)o2)cc1OC | -95 | 0 | ? | ? | 11µM | ?
N#Cc1ccc(CN2CCN(C(=O)CNC(=O)Cc3cccc4ccccc34)CC2)cc1 | -68 | - | ? | ? | ? | ?
Cc1cccc2c1Sc1ccc(Cl)cc1CC2N1CCNCC1 (centres undefined) | - | - | - | 13µM | ? | -
CC[C@H](C)[C@H](NC(=O)[C@@H](NC(=O)[C@@H](NC(=O)[C@H](CCC(=O)O)NC(=O)[C@H](CCC(=O)O)NC(=O)[C@H](CCC(=O)O)NC(=O)[C@H](C)NC(=O)[C@@H](N)CC(C)C)C(C)C)C(C)C)C(=O)N[C@@H](CCCNC(=N)N)C(=O)N[C@@H](CO)C(=O)N[C@@H](C)C(=O)N[C@@H](CC(N)=O)C(=O)N[C@@H](Cc1ccccc1)C(=O)N[C@H](C(=O)N[C@@H](CC(=O)O)C(=O)N[C@@H](CC(N)=O)C(=O)O)[C@@H](C)O | - | 0 | - | - | - | -
CC(=O)/C(C#N)=C1\NC(=O)C(Cc2ccc(C)c(Cl)c2)S1 (centres undefined) | -92 | 0 | ? | 0 | 0 | ?
CCOC(=O)CCCNC(=O)N1CCc2nc(COc3ccccc3)c3c(c2C1)CO[C@@H](C)C3 | - | 0[12.9 µM] | 0 | - | - | -
COc1ccc(C(C)C)cc1S(=O)(=O)n1ccnc1C | -103 | 0 | 0 | 0 | 0 | 0
O=C(CCN1CCc2ccccc2C1)c1ccc2c(c1)OCCO2 | - | 0 | 0 | 10µM | 0 | ?
COc1cccc(/C=N/NC(=O)c2cc3c(OC)ccc(OC)c3[nH]2)c1O | -99 | 0 | - | 2.5µM | 0 | -
S=C(NCCc1ccccc1)Nc1ccc(Nc2ccccc2)cc1 | 0 | 0 | ? | 11.2µM | 0 | ?
O=C(COc1ccc(Br)cc1)N1CCN(c2ccc([N+](=O)[O-])c(N3CCCCC3)c2)CC1 | 0 | 0 | 0 | ? | ? | 0
O=S(=O)(Oc1ccccc1N1CCCCC1)c1ccccc1 | -61 | 0 | ? | 0 | 0 | 0
O=C(Cc1c(Cl)cccc1Cl)NCCc1ccc(Cl)cc1 | 0 | 0 | 0 | 0 | 0 | ?
O=S(=O)(NC1CCCC1)c1ccc(S(=O)(=O)N2CCCN(Cc3ccccc3)C2)cc1 | 0 | 0 | 5.8µM | ? | 0 | ?
O=C(CN1CCC(NC(=O)c2ccccc2F)CC1)Nc1ccc2c(c1)OCO2 | ? | 0 | - | 0 | 0 | -
O=C(NCc1nc2ccccc2[nH]1)C1=C[C@H](c2csc3ccccc23)C[C@H](OCc2ccc(CO)cc2)O1 | -61.8 | 0 | - | ? | 0 | -
CN1CCC2(CC1)CCN(C(=O)c1cc(C(F)(F)F)cc(C(F)(F)F)c1)CC2 | - | 0 | - | - | 0 | -
